# A selection: hits, their analogues and other compounds. The true share with any hit is near 8%.
# HT1080 IDH1KD tx – HT-1080 IDH1 knockdown cell toxicity (counter line). HT-1080 IDH1 knockdown viability, ATP luminescence, 48 h. Potency, µM (highest dose often 46.1 µM), for inactives: at the highest dose activity, negative = toxicity, actives largely listed as cytotoxic. actives 2% (n = 360,000). AID 686971;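 further: 0% = DMSO wells and -100% = cell-free medium wells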
#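 Knockdown cells (IDH1KD HT-1080) received compounds 2 h after plating at 750 cells/well and were kept 48 h at 37 °C in 5% FBS RPMI. A CellTiter-Glo luminescence read gave % activity for curve fitting.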
# SW480 rereplic – DNA re-replication induction in SW480 cells; Potency, µM (doses to about 46.1 µM), inactives show at the highest dose re-replication activation, hits mostly activators; SW480 DNA re-replication, Hoechst DNA content imaging, 48 h; actives 1.8% (n = 340,000); AID 624297; further: % of control where 0% means no effect; nearly all actives have a fitted effect of over 55% in size
#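 Quantitative HTS format with DMSO vehicle controls; 48 hr drug incubation at 37 C, then 40 min Hoechst staining and scanning imager measurement at 405 nm excitation.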
# KB-V1 MDR tox – KB-V1 MDR subline cytotoxicity. actives 3.4% (n = 400,000). Potency, µM (titrated, usually from 46.1 µM), actives largely listed as cytotoxic. KB-V1 MDR cells viability, CellTiter-Glo, 72 h; further: on the % scale 0 is the no-effect control and ±100 the full control effect; nearly all actives have a fitted effect of over 60% in size
#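 KB-V1 MDR subline cells in DMEM (phenol-red free, 10% FBS) exposed to compounds in qHTS concentration series for 72 h at 37 degrees C. Viability read by CellTiter-Glo luminescence; concentration-effect curves fitted after normalization and correction.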
# HT1080NT lethal – kills 2HG-producing HT-1080-NT fibrosarcoma cells | HT-1080-NT fibrosarcoma viability, CellTiter-Glo ATP luminescence, 48 h | Potency, µM (top dose mostly 46.1 µM), for inactives: at the top dose activity, negative = less viability, actives largely listed as cytotoxic | actives 1.6% (n = 360,000);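 further: NT is the 2HG producing partner of a matched IDH1 knockdown line; 0% = DMSO-treated cells and -100% = media-only wells without cells; nearly all actives have a fitted effect of over 55% in size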
#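 Toxicity toward the 2HG-producing NT line was scored as %Activity, normalised to DMSO and no-cell wells, from CellTiter-Glo luminescence after 48 hours' treatment.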
# KB-3-1 cytotox – kills parental KB-3-1 adenocarcinoma cells | KB-3-1 viability, CellTiter-Glo ATP luminescence, 72 h | Potency, µM (highest dose often 46.1 µM), usual class: cytotoxic | actives 1.4% (n = 400,000) | AID 1347075; further: on the % scale 0 is the no-effect control and ±100 the full control effect; nearly all actives have a fitted effect of over 60% in size
#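 Parental KB-3-1 viability, qHTS format: 72 h compound exposure, 37 °C; CellTiter-Glo; media-only wells and DMSO plates as controls; concentration-effect fits on corrected data.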
# MCF10A rerep – inducers of DNA re-replication in MCF 10A breast cells; MCF 10A DNA re-replication, Hoechst nuclear intensity, 48 h; Potency, µM (top dose mostly 46.1 µM), for inactives: at the top dose activity, positive = re-replication, hits mostly activators; actives 2.9% (n = 350,000); further: % of control where 0% means no effect; nearly all actives have a fitted effect of over 50% in size
# Numbers without * were called inactive; i = inactive; u = inconclusive; x = no result shown; ! = not active in a repeat; [ ] = dose if it differs, or a comment. The call rests on the fitted dose curve; in most records, active means well fitted curve in the direction sought with a large enough effect; inconclusive means small, poorly fitted or top-dose-only effect, or another doubt; inactive means no such curve, though single readings can be large; an effect the other way counts as inactive or inconclusive. Potency means the concentration at half of the fitted maximal effect.
SMILES,HT1080 IDH1KD tx,SW480 rereplic,KB-V1 MDR tox,HT1080NT lethal,KB-3-1 cytotox,MCF10A rerep
CCOc1ccc(CCNC(=O)Cn2c(-c3cccs3)cc3cc(F)ccc32)cc1OCC,x,x,u,x,6.5µM*,x
COc1ccc2oc(C(=O)c3ccccc3)c(N)c2c1,2%,u,i,1%,i,15µM*
CC(C)CNC1=CC(=O)CC(c2ccco2)C1 (stereo unspecified),-5%,-11%,i,0%,i,1%
O=C(O)CSc1cccc[n+]1[O-],1%,-5%,i,8%,i,-1%
c1ccc(-c2ccc3c(c2)c2c4n3CCN=C4CCC2)cc1,u,u,10µM*,u,u,8.2µM*
c1ccc(OCCOCCN2CCN(C(c3ccccc3)c3ccccc3)CC2)cc1,-3%,8.2µM*,u,-10%,u,u
C/C=C/C=C(/NC(=O)c1ccccc1)C(=O)Nc1ccccc1,9%,-10%,i,17%,i,-31%
Cc1ccc2c(c1)S/C(=C\c1cccc[n+]1C)N2CCO,16µM*,-40%,u,-3%,u,1%
O=S(=O)(c1cccs1)N1CCN(c2ccnc3cc(Cl)ccc23)CC1,u,u,u,u,i,u
CC(NS(=O)(=O)c1ccccc1)C(=O)Nc1nccs1 (stereo unspecified),-10%,5%,i,0%,i,6%
CCOC(=O)c1cnc2ccc(OCC)cc2c1NCc1ccccc1,u,-2%,1.8µM*,-12%,u,21µM*
COc1cc(/C=C2\SC(N3CCc4ccccc4C3)=NC2=O)cc(OC)c1OC,10%,-5%,2.3µM*,1%,u,u
CC1CN(CCCCOc2ccc(Cl)c3ccccc23)CC(C)O1 (stereo unspecified),u,u,i,21µM*,i,u
CCOc1cc(C2NC(=O)NC2=O)ccc1O (stereo unspecified),12%,-3%,i,21%,i,-5%
Nc1ncnc(N2CCc3ccccc32)c1[N+](=O)[O-],6%,3%,13µM*,-5%,u,8%
O=C(c1ccccc1)N(Cc1ccc(F)cc1)Cc1nc2ccccc2c(=O)[nH]1,6.3µM*,4.1µM*,i,7.1µM*,i,u
Cc1ccc(S(=O)(=O)N(CCC(=O)N2CCOCC2)c2ccccc2)cc1,11%,-3%,i,12%,i,2%
COC(=O)c1cc(OC)c(OC)cc1NCC(=O)Nc1ccc(C)cc1,2%,-51%,23µM*,0%,i,2%
CC(C)c1ccc(OCC(=O)N(Cc2ccco2)C2CCS(=O)(=O)C2)cc1 (stereo unspecified),2%,-24%,i,0%,i,-4%
N=c1c(S(=O)(=O)c2ccccc2)cc2c(=O)n3ccccc3nc2n1Cc1ccco1,-19%,18%,i,-23%,i,1%
COc1ccc(C(CCN2CCOCC2)c2c(O)cc(OC)cc2OC)cc1 (stereo unspecified),3%,u,i,-1%,i,24%
COC(=O)c1ccc(Cl)c(NS(=O)(=O)c2ccc3c(c2)OCCO3)c1,4.6µM*,18µM*,9.2µM*,u,5.8µM*,u
O=[N+]([O-])c1cccc(S(=O)(=O)Nc2nc3ccccc3nc2Nc2cccc(S(=O)(=O)N3CCCCC3)c2)c1,u,9%,u,u,i,8%
Cc1ccc(C(OCC(O)CNC(CO)C(O)c2ccc([N+](=O)[O-])cc2)c2ccccc2)cc1 (stereo unspecified),u,u,16µM*,21µM*,i,u
Cc1ccc(C2Oc3ccccc3C3=C2C(c2cccs2)n2ncnc2N3)cc1 (stereo unspecified),u,u,i,21µM*,9.2µM*,5.8µM*
SMILES,HT1080 IDH1KD tx,SW480 rereplic,KB-V1 MDR tox,HT1080NT lethal,KB-3-1 cytotox,MCF10A rerep
c1ccc(-c2ccc(C3=Nn4c(Cn5nnc6ccccc65)nnc4SC3)cc2)cc1,-9%,2%,i,-11%,i,-23%
Cc1ccc(CSC(Nc2ccc(F)cc2)=C(C#N)C#N)cc1,u,u,13µM*,u,u,13µM*
Cc1ccc(CNC(=O)Cc2ccc(-n3cccc3)cc2)cc1,4.6µM*,4.1µM*,2.3µM*,u,7.3µM*,5.8µM*
Cc1cc(C(F)(F)F)c(C#N)c(SCC(=O)Nc2nc3cc(Br)ccc3s2)n1,-7%,u,u,-10%,i,13µM*
O=C(CCCN=C1NS(=O)(=O)c2ccccc21)OCC(=O)c1ccccc1Cl,5%,-4%,i,5%,i,3.7µM*
COc1ccc(CCN2C(=O)c3[nH]nc(-c4ccccc4O)c3C2c2ccccc2)cc1OC (stereo unspecified),33µM*,u,23µM*,u,16µM*,u
CCc1cccc(NS(=O)(=O)c2ccc3c(c2)CC(C)N3C(=O)C2CC2)c1 (stereo unspecified),x,x,13µM*,x,u,x
COc1ccc(N(C)C(=O)c2cc3c(Cl)nc4ccccc4c3s2)cc1,-4%,3%,i,-21%,i,1%
Cc1cc(SCC(=O)Nc2cccc(S(=O)(=O)N3CCOCC3)c2)nc2ccccc12,-3%,17%,i,-1%,i,2%
Cc1ccc(-n2c(-c3ccc(Cl)cc3)n[nH]c2=S)c(C)c1,-2%,-19%,i,-6%,i,u
COc1ccc(-c2csc(C(C)(NC(C)=O)c3ccc(OC)cc3)n2)cc1 (stereo unspecified),15%,x,i,17%,i,x
CC(C)Cn1c(SCc2nc3ccccc3c(=O)[nH]2)nc2ccccc2c1=O,-9%,u,i,5%,i,11µM*
COc1ccc(S(=O)(=O)N2CCCC(C(=O)N3CCN(c4ccccc4)CC3)C2)cc1Cl (stereo unspecified),7%,12%,x,4%,x,16%
Cc1nc(SCC(=O)NCCc2ccccc2)nc(C)c1C,0%,-3%[9.22 µM],i,-2%,i,u
CCc1cc(C(=O)N2CCOCC2)c(NC2=NS(=O)(=O)c3ccccc32)s1,2%,-1%,i,11%,i,-2%
Cc1ccc(C)c(OCC(=O)NNC(=O)CCN2CCN(c3ccccc3)CC2)c1,-9%,4%,21µM*,0%,i,-2%
Cc1ccccc1NC(=O)COC(=O)c1ccc(S(C)(=O)=O)c([N+](=O)[O-])c1,10µM*,7.3µM*,i,u,21µM*!,u
COc1cccc(C2C=C(c3ccc(C)c(C)c3)Nc3nnnn32)c1OC (stereo unspecified),x,x,i,x,4.1µM*,x
CCCCn1c2c(c(=N)c3c1CCC3)CCC2,-18%,-3%[9.22 µM],i,-17%,4.1µM*,2%
